# Reference: PubChem BioAssay
# Legend:
# [1] = system: Human papillomavirus type 1a protein E7 (residues 44-93); experiment: small molecules binding HPV E7 44-93 – biochemical, small-molecule microarray, residues 44-93, 635 nm fluorescence, primary screen (AID 1108); conditions: fluorescence 635 nm, higher = more signal;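 note: E7 fragment applied at 1 µg/mL in TBST for 1 h at 4 C; score combines spot fluorescence with its signal to noise ratio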
# [2] = hepatitis C replication reporter changes, two-sided – Huh7 cells, luciferase reporter, HCV replication inhibitor project, primary screen (AID 1109); conditions: Huh7 HCV replicon luciferase reporter, 48 h; higher = more signal;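 note: huh7 hepatoma cells harbouring a luciferase neomycin HCV replicon reporter; luciferase luminescence as measure of HCV replicon replication; test concentration not given here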
# [3] = target: Left-right determination factor 2 (Homo sapiens) (UniProt O00292); experiment: small molecules binding LEFTY2 protein – biochemical, small-molecule microarray, 635 nm fluorescence scan, primary screen (AID 1110); conditions: higher = more signal
# Sequence of Left-right determination factor 2 (Homo sapiens) (O00292 whole entry, looked up): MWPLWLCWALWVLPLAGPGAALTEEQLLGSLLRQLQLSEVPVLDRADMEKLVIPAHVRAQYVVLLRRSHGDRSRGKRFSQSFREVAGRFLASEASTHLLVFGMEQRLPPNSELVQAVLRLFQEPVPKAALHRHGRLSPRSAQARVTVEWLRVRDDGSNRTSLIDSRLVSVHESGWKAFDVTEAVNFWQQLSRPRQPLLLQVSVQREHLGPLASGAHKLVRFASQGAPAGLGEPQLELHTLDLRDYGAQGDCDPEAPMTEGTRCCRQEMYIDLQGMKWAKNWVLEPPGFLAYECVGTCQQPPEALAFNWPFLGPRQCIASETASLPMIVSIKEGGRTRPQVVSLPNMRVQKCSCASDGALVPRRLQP
# [4] = target: Calmodulin-1 (Homo sapiens) (UniProt P0DP23); experiment: small molecules binding calmodulin-1 with EGTA – biochemical, small-molecule microarray, Cy5-labelled CALM1, profiling panel (AID 1111); conditions: Cy5-CALM1 binding fluorescence, higher = more signal;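 note: labelled calmodulin applied in Tris saline Tween buffer holding calcium plus EGTA and DTT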
# [5] = target: Calmodulin-1 (Homo sapiens) (UniProt P0DP23); experiment: small molecules binding Ca-loaded calmodulin-1 – biochemical, small-molecule microarray, Cy5-labelled CALM1, plus calcium, artefact control for SMM control-protein annotation, profiling panel (AID 1112); conditions: Cy5-CALM1 binding fluorescence, higher = more signal;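 note: score merges spot fluorescence with signal to noise from triplicate slides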
# [6] = probe aWnt5a binding to arrayed compounds – biochemical, biotinylated probe, 635/667 nm fluorescence, primary screen (AID 1113); conditions: small-molecule microarray, higher = more signal;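 note: score merges 667 nm fluorescence intensity with signal-to-noise per printed feature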
# [7] = probe aShh binding to arrayed compounds – biochemical, biotinylated probe, 635/667 nm fluorescence, primary screen (AID 1114); conditions: small-molecule microarray, higher = more signal;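 note: probe is biotin-labelled aShh protein from a stem cell growth factor screen; measures binding of labelled protein to compounds printed on the slide; score merges feature fluorescence at 667 nm with signal-to-noise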
# [8] = probe aNog binding to arrayed compounds – biochemical, biotinylated probe, 635/667 nm fluorescence, primary screen (AID 1115); conditions: small-molecule microarray, higher = more signal;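 note: probe is biotinylated aNog protein used at 0.15 µg/mL for 1 h at 4 C; z-score combines 667 nm fluorescence of each spot with its signal to noise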
# [9] = target: Torsin-1A-interacting protein 1 (Homo sapiens) (UniProt Q5JTV8); experiment: compound microarray binding of lysate hLAP1 – cell lysate, small-molecule microarray, COS7 lysate, 635/667 nm fluorescence, primary screen (AID 1116); conditions: 635 nm fluorescence, higher = more signal
# Sequence of Torsin-1A-interacting protein 1 (Homo sapiens) (Q5JTV8 whole entry, looked up): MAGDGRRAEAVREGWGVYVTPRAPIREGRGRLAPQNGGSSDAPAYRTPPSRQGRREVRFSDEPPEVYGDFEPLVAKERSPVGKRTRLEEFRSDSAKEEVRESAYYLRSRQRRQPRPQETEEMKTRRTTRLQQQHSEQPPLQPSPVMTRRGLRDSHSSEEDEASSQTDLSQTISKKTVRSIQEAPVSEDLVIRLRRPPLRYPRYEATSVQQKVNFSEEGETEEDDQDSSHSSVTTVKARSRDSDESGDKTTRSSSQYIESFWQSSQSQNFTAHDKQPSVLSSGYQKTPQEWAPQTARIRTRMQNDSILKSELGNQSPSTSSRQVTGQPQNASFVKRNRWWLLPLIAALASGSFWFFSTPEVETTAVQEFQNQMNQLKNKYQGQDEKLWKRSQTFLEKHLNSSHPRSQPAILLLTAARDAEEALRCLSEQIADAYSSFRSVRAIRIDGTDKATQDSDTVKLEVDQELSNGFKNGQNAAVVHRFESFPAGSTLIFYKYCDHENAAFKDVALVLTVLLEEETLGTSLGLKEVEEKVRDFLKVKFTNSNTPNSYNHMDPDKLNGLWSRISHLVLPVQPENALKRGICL
# [10] = target: Alpha-bungarotoxin (Bungarus multicinctus) (UniProt P60615); experiment: compounds binding labelled alpha-BTX control protein – biochemical, small-molecule microarray, Alexa647 label, 635/667 nm fluorescence, artefact control for SMM control protein annotation, profiling panel (AID 1117); conditions: alpha-BTX-A647 binding fluorescence, higher = more signal
# Sequence of Alpha-bungarotoxin (Bungarus multicinctus) (P60615 whole entry, looked up): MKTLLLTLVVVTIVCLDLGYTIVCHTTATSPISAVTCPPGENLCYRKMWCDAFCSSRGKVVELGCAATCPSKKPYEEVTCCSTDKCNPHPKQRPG
SMILES,composite z-score [1],z-score [2],composite z-score [3],composite z-score [4],composite z-score [5],composite z-score [6],composite z-score [7],composite z-score [8],composite z-score [9],composite z-score [10]
CCOC(=O)C[C@H]1[C@H](OC(=O)Cc2ccc3c(c2)OCO3)[C@@H](NC(=O)Cc2ccc(OC)cc2)c2cc(OCCCO)ccc2N1C(=O)c1ccccc1,0.142,-1.72,0.609,0.0314,-0.551,-0.154,0.233,0.588,0.569,0.997
COc1ccc(C(O)C2C=CC3C(=O)N(Cc4ccccc4)C(=O)C3N2n2cnnc2)c2ccccc12 (stereo not given),1.52,-0.6,-1.55,0.0664,-0.269,-0.12,-0.195,0.657,1.2,-0.438
COCCOC(=O)N1C(=O)[C@@]2(c3cc(C#CC4(O)CCCCCC4)ccc31)[C@H](c1ccccc1OCCO)N1[C@H](c3ccccc3)[C@H](c3ccccc3)OC(=O)[C@H]1[C@@H]2C(N)=O,-0.389,-3.33,0.844,1.06,0.0078,-0.101,0.337,0.347,0.425,1.72
C[C@]1(C(=O)NCCN2CCOCC2)c2ccccc2C(=O)N(Cc2ccc(OC(F)(F)F)cc2)[C@H]1c1ccc(CO)cc1,1.44,-0.705,-1.24,0.084,-0.0325,-0.252,-0.503,-0.313,0.836,0.396
COC(=O)[C@@]1(Cc2ccccc2)[C@H]2c3cc(C(=O)N4CCCC4)[nH]c3C[C@H]2CN1C(=O)c1ccccc1,-1.89,-0.151,-0.632,0.677,0.705,0.0913,-0.243,1.1,1.96,-0.243
CC(C)c1ccc(NN2C(C(O)c3ccco3)C=CC3C(=O)N(c4ccccc4)C(=O)C32)cc1 (stereo not given),0.729,3.21,0.183,2.07,0.941,0.0629,0.279,1.47,0.93,2.69
O=C1O[C@@H](c2ccccc2)[C@@H](c2ccccc2)N2[C@@H](c3ccccc3OCCO)[C@]3(C(=O)Nc4ccc(C#CC5=CCCCC5)cc43)[C@@H](C(=O)NC[C@H](O)c3ccccc3)[C@H]12,1.35,-3.33,0.556,1.08,0.0728,0.0388,-0.0709,0.0483,0.519,1.31
C[C@]12C(=O)N(CCCCCCO)[C@@H]3C(=O)N(c4ccc(Cl)cc4)CC=CC31O[C@@H]1/C=C\CCCOC(=O)C12 (stereo not given in full),-0.358,-0.67,-1,-0.821,-0.559,0.0297,-0.0813,0.782,0.121,-0.0604
O=C1NC(=O)C2C1C=CC(C(O)c1ccc3c(c1)OCO3)N2Nc1ccccn1 (stereo not given),-0.945,0.0264,0.324,0.151,-0.197,-0.0524,-0.0769,0.677,0.493,0.498
CCOC(=O)[C@@H]1[C@@H]2C(=O)N(CC)C(=O)[C@@H]2C[C@@H]1Sc1ccccc1,1.35,-1.33,0.0952,0.414,0.163,0.0357,0.131,0.266,0.706,1.27
COCCOC(=O)N1C(=O)[C@@]2(c3cc(C#Cc4ccc(OC)cc4)ccc31)[C@H](C(=O)NC[C@H](O)c1ccccc1)[C@H]1C(=O)O[C@H](c3ccccc3)[C@H](c3ccccc3)N1[C@@H]2c1ccc(O)cc1,0.872,-1.45,0.887,0.0624,-0.0377,-0.0816,0.875,0.369,1.37,0.931
COC(=O)[C@@]1(Cc2ccc(OC)cc2)[C@H]2c3cc(C(=O)N(C)C)n(Cc4nc5ccccc5[nH]4)c3C[C@H]2CN1C(=O)c1ccccc1,1.48,-1.81,-0.314,2.08,1.06,0.343,0.361,1.81,0.564,1.26
COC(=O)[C@@]1(Cc2ccccc2)[C@H]2c3cc(C(=O)N4CCCC4)n(C[C@H](O)CO)c3C[C@H]2CN1C(=O)c1ccccc1,0.391,-0.925,-0.43,2.06,0.142,-0.124,-0.316,-0.107,2.96,-0.187
C[C@@H](OCc1ccccc1)C1NC(=O)[C@@]23C(=O)N[C@@H](Cc4ccccc4)C2[C@H](C)[C@@]2(C)O[C@H]2C3/C=C/C/C=C\CNC(=O)CNC1=O (stereo not given in full),-0.816,-0.712,0.367,-1.15,-1.02,-0.199,-0.179,-0.323,-0.143,-1.56
CN1C(=O)C2C(C1=O)C1C=C(c3ccc(CO)cc3)C2C(c2cccs2)N1Cc1cccc(OC(F)(F)F)c1 (stereo not given),1.4,-1.3,0.526,1.1,0.334,0.0077,-0.0749,-0.251,0.291,1.43
COc1ccc(CCNC(=O)[C@@]2(Sc3ccc(C)cc3)CC(=O)N(Cc3cc(C(F)(F)F)cc(C(F)(F)F)c3)[C@@H]2c2ccc(CO)cc2I)cc1,1.27,-1.89,-1.07,0.435,-0.45,-0.0869,0.23,-0.0592,0.282,1.73
O=C(N1CCCCC1)[C@@]1(Cc2ccccc2)COC(c2ccc(OCCCO)cc2)=N1,0.242,-1.98,-0.462,2.02,1.23,0.113,0.253,0.293,0.996,1.83
